For 13 compounds, growth results are on record in PubChem BioAssay (NCI).

Compounds without any hit were thinned out: in the full panel of roughly 83,000, 20% have a hit.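 The test compound was applied at a single concentration to cells in 96-well plates for 48 hours, and percent growth was recorded.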 Unmarked numbers belong to inactive results. Activity calls are given as the source filed them. The calls were made as follows: active = growth percent below 10; inactive = the rest.

Some test systems named below: SK-MEL-2 melanoma; EKVX NSCLC; SN12C renal; UO-31 renal; TK-10 renal; ACHN renal; CAKI-1 renal; A498 renal; CCRF-CEM leukemia; MOLT-4 leukemia.
Common to all, as to assay: NCI-60 one-dose screen, 48 h (100 = growth as untreated, 0 = no growth, -100 = all killed)
Holding throughout (details): 10 µM unless noted

In the case of `COc1ccc(C2[C@@H](Cl)C(=O)N2c2cc(OC)c(OC)c(OC)c2)cc1Cl` (stereo not given in full), the growth with SK-MEL-2 melanoma was 15%; in the assay with EKVX NSCLC it was 35.4%; in the assay with SN12C renal it was 29.1%; with UO-31 renal, 45.3%; in the assay with TK-10 renal, 63.9%; in the assay on ACHN renal, 33.6%. Also, the growth in the assay with CAKI-1 renal is 26.5%; with A498 renal it was -6% (active); in the assay with CCRF-CEM leukemia, 9.36% (active); with MOLT-4 leukemia, 13.5%.
As for `Cc1ncc(C(=O)Nc2ccc(CN3CCN(C)CC3)c(C(F)(F)F)c2)cc1C#Cc1cnc(N)c2ccc(C#N)cc12`, the growth in the assay with SK-MEL-2 melanoma is -6.37% (active); with EKVX NSCLC, 50.4%; in the assay with SN12C renal, 10.4%; with UO-31 renal, -24.4% (active); in the assay with TK-10 renal, 4.43% (active); with ACHN renal, -79.6% (active). The growth with CAKI-1 renal was -72.6% (active); in the assay with A498 renal, -41% (active); with CCRF-CEM leukemia, 3.7% (active); with MOLT-4 leukemia, 8.65% (active).
`CN1C(=O)N2CN3CCCN(C3)CN3C(=S)NC1C23` (stereo not given): the growth in the assay on SK-MEL-2 melanoma is 108%; in the assay with EKVX NSCLC, 104%; with SN12C renal it was 97.7%; in the assay on UO-31 renal, 99.5%; in the assay with TK-10 renal it was 108%; in the assay on ACHN renal, 118%. In addition, the growth in the assay with CAKI-1 renal is 98%; in the assay with A498 renal, 98.9%; with CCRF-CEM leukemia, 90.2%; in the assay on MOLT-4 leukemia, 111%.
For `Cc1ccc(C2CC(c3cccc(Nc4ccncc4)c3)=Nc3c(N)nc(N)nc3N2)cc1` (stereo not given), the growth in the assay on SK-MEL-2 melanoma was 71.1%; with EKVX NSCLC, 60.2%; in the assay on SN12C renal, 61.2%; with UO-31 renal it was 75.3%; in the assay with TK-10 renal, 99.8%; in the assay with ACHN renal, 56.1%. The growth in the assay on CAKI-1 renal was 72.3%; in the assay on A498 renal, 86%; in the assay with CCRF-CEM leukemia, 33.9%; in the assay on MOLT-4 leukemia it was 33.4%.
`Cc1ccc(NC(=O)c2sc3nc(C)c(C(O)c4ccccc4)cc3c2N)cc1` (stereo not given): the growth in the assay with SK-MEL-2 melanoma was 42.5%; in the assay with EKVX NSCLC, 48%; with SN12C renal it was 18.9%; with UO-31 renal it was 41.6%; with TK-10 renal, 53%; with ACHN renal, 32.8%. In addition, the growth was 33.8% in the assay with CAKI-1 renal, -8.03% (active) in the assay with A498 renal, 7.67% (active) in the assay on CCRF-CEM leukemia and 18.1% in the assay on MOLT-4 leukemia.
Regarding `COc1cc(Cc2cc(OC)c(O)c(OC)c2)cc(OC)c1O`, the growth was 76.6% in the assay with SK-MEL-2 melanoma; 110% in the assay with EKVX NSCLC; 97.7% with SN12C renal; 120% in the assay with UO-31 renal; 107% in the assay on TK-10 renal; 106% in the assay on ACHN renal. The growth in the assay on CAKI-1 renal was 73.9%; with A498 renal it was 88.6%; in the assay with CCRF-CEM leukemia, 59.9%; in the assay on MOLT-4 leukemia it was 74.9%.
In the case of `COc1ccc2c(O)c(/C=C3\N=Nc4ncccc43)oc2c1C[C@@H]1CCNC[C@H]1F`, the growth in the assay with SK-MEL-2 melanoma was -17.9% (active); in the assay with EKVX NSCLC it was -5.63% (active); with SN12C renal it was -28.2% (active); with UO-31 renal, -14.5% (active); with TK-10 renal, -2.3% (active); in the assay with ACHN renal, -52.7% (active). For the same compound, the growth with CAKI-1 renal is 1.53% (active); with A498 renal it was -32.1% (active); in the assay on CCRF-CEM leukemia, -17.4% (active); in the assay on MOLT-4 leukemia, -9.39% (active).
As to `O=C1CCCCN1c1ccc(C2=NCCCN2)cc1`, the growth is 111% in the assay on SK-MEL-2 melanoma; 97.8% with EKVX NSCLC; 92.9% in the assay on SN12C renal; 79.1% in the assay on UO-31 renal; 98.8% in the assay on TK-10 renal; 95.7% in the assay with ACHN renal. Further, the growth with CAKI-1 renal was 100%; in the assay on A498 renal, 93.7%; with CCRF-CEM leukemia it was 116%; in the assay with MOLT-4 leukemia, 80%.
In the case of `CC(O)CNC(Cc1ccccc1)c1ccc2c(c1)OCO2` (stereo not given), the growth in the assay with SK-MEL-2 melanoma was 65%; with EKVX NSCLC, 96.6%; with SN12C renal, 105%; in the assay on UO-31 renal, 69.7%; with TK-10 renal it was 82.9%; with ACHN renal, 101%. Besides, the growth is 93.1% in the assay on CAKI-1 renal, 89.9% in the assay with A498 renal, 96.3% in the assay on CCRF-CEM leukemia and 95.4% in the assay with MOLT-4 leukemia.
Consider `C=C(C)[C@@H]1CC[C@]2(C)[C@H](C=CC3=C4C[C@@](C)(CO)CC[C@]4(C)CC[C@]32C)[C@@]1(C)CCCN`, for which the growth was -52.5% (active) in the assay on SK-MEL-2 melanoma; 42.5% with EKVX NSCLC; -13.4% (active) with SN12C renal; 47.2% in the assay on UO-31 renal; -68.4% (active) in the assay on TK-10 renal; -94.9% (active) with ACHN renal. In addition, the growth with CAKI-1 renal was -81.6% (active); in the assay on A498 renal, 68.3%; in the assay with CCRF-CEM leukemia it was 0.791% (active); in the assay with MOLT-4 leukemia, -10.5% (active).
In the case of `CCn1cc(C(=O)N/N=C/c2ccccc2)c(=O)c2cc(F)c(N3CCNC(C)C3)c(F)c21` (stereo not given), the growth in the assay on SK-MEL-2 melanoma was 93.4%; in the assay with EKVX NSCLC, 34.3%; in the assay with SN12C renal, 61.7%; with UO-31 renal, 47.5%; in the assay on TK-10 renal, 82.7%; with ACHN renal, 56.8%. For the same compound, the growth is 45.8% in the assay with CAKI-1 renal, 99.6% in the assay with A498 renal, -52.1% (active) in the assay on CCRF-CEM leukemia and -24.5% (active) with MOLT-4 leukemia.
For the compound `Cc1cccc(N=Nc2cccc(C)c2)c1`, the growth with SK-MEL-2 melanoma is 110%; with EKVX NSCLC, 96.2%; in the assay on SN12C renal, 96.7%; in the assay with UO-31 renal it was 86.8%; with TK-10 renal it was 114%; with ACHN renal it was 99.8%. The growth in the assay with CAKI-1 renal was 96.2%; with A498 renal, 93.8%; in the assay on CCRF-CEM leukemia, 108%; in the assay with MOLT-4 leukemia it was 111%.
`O=C1C(Cl)=C(Nc2ccccc2)C(=O)c2ccccc21`: the growth in the assay on SK-MEL-2 melanoma was -65.9% (active); with EKVX NSCLC, -91.9% (active); with SN12C renal, -73.5% (active); with UO-31 renal, -42.5% (active); with TK-10 renal, 172%; with ACHN renal, -86.5% (active). Also, the growth in the assay with CAKI-1 renal was -83.6% (active); in the assay on A498 renal it was 46.9%; with CCRF-CEM leukemia, -10.5% (active); in the assay on MOLT-4 leukemia, -20.1% (active).
